Experimental findings from ChEMBL document CHEMBL3988442, “University of Dundee, Small-Polar-MMV Screening Library” (2021) are described below.

Hit rate of the full screen: of about 48,000 compounds, about 13,000 (27%) showed an effect of 50% or more. This is one part of the list.

The subject of the assay is Wolbachia pipientis. Nature of the assay: Anti-Wolbachia Cell-Based Screen. Type of assay: functional. Further details: scale not given: in the data most compounds retested in dose-response had high values. To be noted: 5 µM.
`COc1cc(C(=O)N2CC3(CCNCC3)c3cc(Cl)ccc32)ccn1.O=C(O)C(F)(F)F.O=C(O)C(F)(F)F`: the “Percent Effect” value is listed as 123.4%. As to `O=C(c1cc[nH]c(=O)c1)N1CCn2c(nnc2-c2ccccc2)C1`, the “Percent Effect” value is reported as 1.591%. On to `Cc1nsc(NC2CCOC3(CCCCC3)C2)n1` (stereo not drawn), for which the “Percent Effect” value is recorded as -0.6251%. In the case of `O=C(NS(=O)(=O)c1ccc(F)cc1)C1CCOc2ccccc21` (stereo not drawn), the “Percent Effect” value was -10.91%. With `O=C1CC2(CCN(C(=O)C3CCCCC3)C2)Nc2ccccc2N1` (stereo not drawn), the “Percent Effect” value is given as 102.3%. In the case of `COCC(=O)N1CC[C@@H](O)[C@@H]1Cc1ccccc1`, the “Percent Effect” value is -9.68%. Turning to `Cc1noc(C)c1-c1nc(C2CCCN(C(=O)CCN)C2)ccc1CO` (stereo not drawn), the “Percent Effect” value was determined as 106.6%. As to `Cc1ccc(Nc2ncnc3c2CCN(CC2CCOC2)CC3)cc1.O=C(O)C(F)(F)F` (stereo not drawn), the “Percent Effect” value is on record as -7.327%. As to `COCCC1(CO)CCCN(C(=O)c2cccnc2O)C1` (stereo not drawn), the “Percent Effect” value is 1.104%.

For `CCn1cc(CN2CCC(CNC(C)=O)CC2)cc1C#N`, the “Percent Effect” value was determined as 3.567%.

`CCC(=O)N1CCc2c(O)nc(C3CCCCN3C(=O)C3CC3)nc2C1` (stereo not drawn): the “Percent Effect” value was 88.1%. In the case of `CCCNC(=O)NC(=O)CN(CC(C)O)c1ccccc1` (stereo not drawn) it was 5.048%; in that of `CNc1ncc(C(=O)N2CCC(c3ccccc3C(=O)O)C2)cn1` (stereo not drawn), 4.233%.

Take `CN(C)S(=O)(=O)N1C[C@@H](Oc2ccccn2)[C@H]2OCCC[C@H]21.O=C(O)C(F)(F)F`: the “Percent Effect” value is on record as -0.1257%. The same measure for `CNC(=O)c1ccc(NC(=O)NC(C)c2cc(C)oc2C)cc1` (stereo not drawn): -7.2%; for `O=C(c1ccc(Cl)cc1)N1CCc2nc(C(=O)N3CCCC3)sc2CC1`: 0.273%; for `CN(C)CC1CSCCCN1S(=O)(=O)Cc1cccc(F)c1` (stereo not drawn): 24.8%. Take `Cc1cnc(CN2CCCC(c3cc(C(N)=O)[nH]n3)C2)cn1` (stereo not drawn): the “Percent Effect” value was 0.6166%. For the compound `CCN1CCN(C2CCN(Cc3ccc(Cl)s3)CC2)C1=O`, the “Percent Effect” value is reported as -13.73%. `CCn1cnnc1C1CCN(C(=O)CC(C)n2cccc2)CC1` (stereo not drawn): the “Percent Effect” value was found to be -3.98%. As to `COCCN1CCc2ncc(CNc3cc(N(C)C)ncn3)n2CC1`, the “Percent Effect” value is recorded as -5.126%.

Regarding `Cc1cc(C(=O)N(C)C2CCS(=O)(=O)C2)c2ccc(F)cc2n1` (stereo not drawn), the “Percent Effect” value came out at -24.13%. Consider `CC(=O)NCC(=O)N1Cc2cc(C#N)ccc2C1c1cnco1` (stereo not drawn), for which the “Percent Effect” value is -4.617%. As to `Cc1csc(C2CCCN(C(=O)c3cc(Cl)c[nH]3)C2)n1` (stereo not drawn), the “Percent Effect” value is given as -0.3257%. Regarding `CC(C)Oc1ccc(CN2CCCC(N3CCCC3)C2)cc1CO` (stereo not drawn), the “Percent Effect” value was -11.2%. Take `CCNC(=O)NCc1ccnc(N(C)C)n1`: the “Percent Effect” value is -21.64%. On to `Cc1cccc(COC[C@@]23CCC[C@@H]2CN(S(=O)(=O)N(C)C)C3)n1.O=C(O)C(F)(F)F`, for which the “Percent Effect” value is -15.69%. In the case of `O=S(=O)(Nc1cn[nH]c1)c1ccc(F)c(Br)c1`, the “Percent Effect” value was determined as -20.95%. On to `Cc1cc(NC(=O)C(C)Nc2cccc(COCc3ccco3)c2)on1` (stereo not drawn), for which the “Percent Effect” value came out at 82.63%. In the case of `CCN(Cc1cc(Cl)ccc1OC)Cc1nccn1C` it was -15.12%; in that of `O=C(Cc1ccccc1)N1CC(=O)N(Cc2ccco2)CC(O)C1` (stereo not drawn), 119.5%; in that of `COCC(=O)NCCn1ccc2c(OC)cccc21`, -0.7831%. As for `O=C(c1cscn1)N1CCC2(CCN(Cc3nccs3)CC2)CC1`, the “Percent Effect” value was -43.87%.

Turning to `COc1cccc(N2CCN(Cc3ccc(NC(C)=O)cc3)CC2=O)c1`, the “Percent Effect” value is -1.185%. With `Cc1cc(C(=O)N2CCCC(n3cncn3)C2)nn1C` (stereo not drawn), the “Percent Effect” value was 113.3%. For `COC(=O)NC1(C(=O)NCc2ccc(-c3ccn[nH]3)cc2)CCCC1`, the “Percent Effect” value was -10.61%.

Consider `Cc1ccc(C2CCCN2S(=O)(=O)N(C)Cc2cnn(C)c2)o1` (stereo not drawn), for which the “Percent Effect” value was 13.71%. On to `CC(=O)Nc1ccc(CNCc2cccnc2N(C)C)cc1`, for which the “Percent Effect” value is listed as 96.06%. As for `Cc1nc(C(NS(=O)(=O)N(C)C)c2ccccc2F)no1` (stereo not drawn), the “Percent Effect” value is given as -14.73%. In the case of `O=C(NCC(O)c1cccc(F)c1)C1CCN(C(=O)C2CCC2)CC1` (stereo not drawn) it was -0.7968%; in that of `O=C(CC1CCCO1)NCCCC(=O)Nc1ccc(Cl)cc1` (stereo not drawn), 117.3%. The same measure for `O=C(O)C(F)(F)F.c1csc(CN2CCC3(CCCN(c4nncs4)C3)C2)n1` (stereo not drawn): -3.653%; for `CC(C)(C)CC(=O)NC(C)(C(N)=O)c1cccc(Cl)c1` (stereo not drawn): 91.43%; for `CO[C@H]1CN(Cc2cccc(C#N)c2)[C@@H]2COC[C@H]12.O=C(O)C(F)(F)F`: -6.68%. Take `Cc1nc(C(=O)N2CCCC(c3cccc(-n4ccnc4)n3)C2)co1` (stereo not drawn): the “Percent Effect” value stood at -10.62%. On to `COc1ccc(CC(C)(O)CNC(=O)c2cccs2)cc1` (stereo not drawn), for which the “Percent Effect” value is given as 9.514%.

Regarding `CCc1cc(NCCS(=O)(=O)N(C)C)nc(N2CCOCC2)n1`, the “Percent Effect” value was determined as 7.02%. As to `COc1cccc(N2CCN(Cc3cc(C)cc(F)c3)CC2=O)c1`, the “Percent Effect” value came out at 130.9%.

As for `CCOCC1CN(C)Cc2cnn(CC3CCCC3)c21.O=C(O)C(F)(F)F.O=C(O)C(F)(F)F` (stereo not drawn), the “Percent Effect” value is 4.173%. In the case of `COC[C@]1(O)CCN(C(=O)c2cccc(CN(C)C)c2)CC1(C)C`, the “Percent Effect” value came out at 2.502%. In the case of `CC(=O)c1ccc(OCC(=O)c2cccn2C)cc1` it was 104.8%.

`CN(CCOc1ccc(Cl)cc1)Cc1ccc(S(=O)(=O)N(C)C)o1`: the “Percent Effect” value was 82.71%. Regarding `Cl.c1ccc(CNc2cc(C3CCCNC3)ccn2)nc1` (stereo not drawn), the “Percent Effect” value turned out to be 70.58%.
